Several values for one entry are separate records, joined by “and”; a condition that tells them apart may be missing. Equal entries are not always repeated. Activity calls are given as the source filed them. Unless noted, how the calls were made is not given here.
Experiments:
[1] = P. berghei load reduction in hepatocytes – cell-based, HepG2, luciferase luminescence, HepG2 viability, primary screen (AID 624349; in the data active means parasite load remaining mostly below about 12%, no sharp cut-off; inactive means mostly above about 10%;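 further: 100% = mean of DMSO negative control wells on the same plate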); conditions: P. berghei liver stage in HepG2, luciferase luminescence, concentration not given here; parasite load remaining: stronger effect = lower value; viability: measured here: HepG2 viability without parasites
[2] = signal quenchers or enhancers, Cy5 substrate/SSB – biochemical, NIH Clinical Collection, E. coli SSB, artefact control for HCV NS3 helicase inhibitor project (AID 743268); conditions: Cy5-oligo bound E. coli SSB, fluorescence interference
[3] = test system: Hepatitis C virus NS3 helicase; assay: blockers of NS3h binding to DNA – biochemical, fluorescence polarization, NIH Clinical Collection, primary screen (AID 743270); conditions: NS3 helicase binding to Cy5-dT15 DNA, stronger effect = higher value, concentration not given here
[4] = target: Single-stranded DNA-binding protein (Escherichia coli (strain K12)) (UniProt P0AGE0); assay: SSB-ssDNA binding inhibitors – biochemical, fluorescence polarization, NIH Clinical Collection, counter-screen for HCV NS3 helicase inhibitor project (AID 743271; in the data active means inhibition above about 28%); conditions: E. coli SSB-DNA binding, stronger effect = higher value, concentration not given here
[5] = compounds distorting NS3 helicase fluorescence signal – biochemical, NIH Clinical Collection, artefact control for HCV NS3 helicase inhibitor project (AID 743272); conditions: fluorescence interference counterscreen, HCV NS3 helicase assay; stronger effect = lower value;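 further: HCV NS3 helicase with a Cy5 labelled single stranded DNA probe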
[6] = test system: Neuropilin-2 / VEGF-C interaction (human); assay: small molecules blocking Neuropilin-2/VEGF-C interaction – biochemical, microplate binding format, z-score (AID 743281); conditions: microplate NRP2/VEGF-C binding assay; stronger effect = lower value
[7] = Wnt pathway potentiators raising nuclear beta-catenin – imaging, WNT3A-conditioned medium, mouse C2C12, NPC library, primary screen (AID 1117326; in the data active means nuclear beta-catenin stimulation mostly above about 4.2%, no sharp cut-off; inactive means mostly below about 10%); conditions: stronger effect = higher value
[8] = stimulators of insulin release from INS-1E, primary screen, cell-based, 5 mM glucose, NPC library (AID 1117329;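 active means compound raises insulin release from rat beta cells at 5 mM glucose, no numeric limit stated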); conditions: rat INS-1E insulin secretion, at 10 µM, stronger effect = higher value
[9] = growth inhibition of GSK3B-pretreated HCT116 cells – cell-based, CellTiter-Glo, 0.2 to 20 µM (AID 1117336;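 active means compounds lowering colon cancer cell viability after pretreatment blocking the GSK3B kinase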); conditions: HCT116 viability after GSK3B inhibitor, at 20 µM, stronger effect = higher value
[10] = inhibition of endothelial tube formation, primary screen, imaging, VEGF stimulated, CD31 staining, tube area, NPC library (AID 1117340;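 active means compound that reduces growth-factor-driven endothelial tube area in a mixed cell culture, no cutoff stated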); conditions: VEGF-stimulated ADSC/ECFC co-culture, at 10 µM, stronger effect = higher value
[11] = GLP1 release stimulators, primary, NCI-H716, NPC library (AID 1117341;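 active means compound raises GLP1 secretion from the human gut endocrine cells, with no numeric limit stated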); conditions: NCI-H716 cells, at 10 µM, stronger effect = higher value
[12] = HCT116 colon cancer cell growth inhibition, primary screen, CellTiter-Glo luminescence, NPC library (AID 1117342;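 active means compounds that lower survival of HCT116 colon cancer cells in the luminescence readout, no numeric limit stated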); conditions: at 20 µM (top of the series)
[13] = reduced SW480 viability measured with CellTiter-Glo, NPC library, primary (AID 1117343;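 active means compounds that lower viability of the colon cancer cells in the luminescence readout, with no numeric limit stated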); conditions: CellTiter-Glo luminescence; at 20 µM (top of the series)
[14] = NPC library primary testing for decreased DLD-1 cell viability via CellTiter-Glo (AID 1117346;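 active means compounds that lower survival of DLD-1 colon cancer cells in the luminescence readout, no cutoff given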); conditions: DLD-1 viability, CellTiter-Glo luminescence; at 20 µM (top of the series)

| SMILES | parasite load remaining [1] | viability [1] | fluorescence ratio [2] | inhibition [3] | inhibition [4] | fluorescence ratio [5] | z-score [6] | nuclear beta-catenin stimulation ([7]; at 10 µM) | nuclear beta-catenin stimulation ([7]; stimulation, at 2 µM) [%] | insulin secretion stimulation [8] | viability decrease [9] | tube area decrease [10] | GLP1 secretion stimulation [11] | inhibition of viability [12] | viability decrease (inhibition) [13] | viability decrease (inhibition) [14] | outcome [6] |
| --- | --- | --- | --- | --- | --- | --- | --- | --- | --- | --- | --- | --- | --- | --- | --- | --- | --- |
| O=C(NCCO[N+](=O)[O-])c1cccnc1 | 31.4% (inactive) and 90.9% (inactive) and 44.6% (inactive) | 48.5% and 74.2% and 98.5% | 1.04 (inactive) | 1.19% (inactive) | 0.67% (inactive) | 1.02 (inactive) | -0.101 (inactive) | -0.4% (inactive) | -0.5 | 1.2% (inactive) | -0.2% (inactive) | -25.1% (inactive) | -1.4% (inactive) | 6% (inactive) | 0.2% (inactive) | -3.2% (inactive) | – |
| O=C(O)/C=C/c1ccc(Cn2ccnc2)cc1 | 92.2% (inactive) and 85.3% (inactive) and 50.2% (inactive) | 79.5% and 65.9% and 102% | 1.05 (inactive) | -2.77% (inactive) | -3.95% (inactive) | 0.97 (inactive) | -0.108 (inactive) | -2.1% (inactive) | 1.2 | 1.9% (inactive) | -15.3% (inactive) | 3% (inactive) | 5.1% (inactive) | 6.1% (inactive) | 9.3% (inactive) | 9% (inactive) | – |
| COC1=C(OC)C(=O)C(CCCCCCCCCCO)=C(C)C1=O | 97.9% (inactive) and 55.5% (inactive) | 71.1% and 140% | 0.94 (inactive) | -2.77% (inactive) | 2.98% (inactive) | 0.94 (inactive) | -0.18 (inactive) | -0.4% (inactive) | -1.8 | 2.2% (inactive) | 118% (active) | 66.9% (active) | 2.2% (inactive) | 94.2% (active) | 120% (active) | 82.7% (active) | – |
| Nc1ccc(O)c(C(=O)O)c1 | 86.6% (inactive) and 106% (inactive) and 16.7% (inactive) | 71.9% and 101% and 72% | 0.94 (inactive) | 3.56% (inactive) | 2.21% (inactive) | 0.94 (inactive) | -0.236 (inactive) | 2% (inactive) | 0.6 | -1.5% (inactive) | 2.55% (inactive) | -5.5% (inactive) | -4.4% (inactive) | 6.8% (inactive) | 22.9% (inactive) | 20.4% (inactive) | – |
| Cn1c(NCCN(CCO)CCCc2ccc([N+](=O)[O-])cc2)cc(=O)n(C)c1=O | 109% (inactive) and 18.9% (inactive) | 77.5% and 73.5% | 0.99 (inactive) | 0.4% (inactive) | 1.44% (inactive) | 0.97 (inactive) | 0.0586 (inactive) | 0.1% (inactive) | 0.3 | -5.7% (inactive) | 38.3% (inactive) | 1.8% (inactive) | 2.9% (inactive) | 26.6% (inactive) | 44.3% (inactive) | 14.1% (inactive) | – |
| COc1cc(C)c(Cc2cnc(N)nc2N)cc1OC | 28% (inactive) | 73.1% | 1.02 (inactive) | 1.98% (inactive) | 2.21% (inactive) | 0.95 (inactive) | -0.323 (inactive) | -0.5% (inactive) | 0.4 | 1.7% (inactive) | -7.75% (inactive) | 11.1% (inactive) | 0.8% (inactive) | 6.8% (inactive) | 11.5% (inactive) | -5.75% (inactive) | – |
| NCC1CCC(C(=O)Oc2ccc(CCC(=O)O)cc2)CC1 (centres undefined) | 104% (inactive) | 78.2% | 1.02 (inactive) | -1.98% (inactive) | -3.18% (inactive) | 0.94 (inactive) | -0.934 (inactive) | 0.5% (inactive) | 1 | -2.1% (active) | 1.9% (inactive) | 4.4% (inactive) | 1.4% (inactive) | -7.95% (inactive) | 17.7% (inactive) | 3.17% (inactive) | – |
| O=C1CC2(CCCC2)CC(=O)N1CCNCC1COc2ccccc2O1 (centres undefined) | 46.8% (inactive) | 69.1% | 0.98 (inactive) | -8.95% (inactive) | -4.33% (inactive) | 0.98 (inactive) | 0.317 (inactive) | 0.9% (inactive) | 0.6 | 5% (inactive) | -32% (inactive) | -4.9% (inactive) | -2.3% (inactive) | 25.7% (inactive) | 14.5% (inactive) | -5.7% (inactive) | – |
| Nc1c2c(nc3c1CCC3)CCCC2 | 74.2% (inactive) | 68.8% | 0.99 (inactive) | 2.77% (inactive) | 1.44% (inactive) | 0.9 (inactive) | -0.236 (inactive) | 0.3% (inactive) | 0.3 | 21.2% (active) | -1.35% (inactive) | 20.5% (inactive) | 4.4% (inactive) | 1% (inactive) | 4.4% (inactive) | -5.95% (inactive) | – |
| Nc1[nH]c(=O)ncc1F | 85.3% (inactive) and 51.1% (inactive) and 109% (inactive) | 93.3% and 117% and 86.7% | 1.01 (inactive) | -6.73% (inactive) | -1.64% (inactive) | 0.97 (inactive) | -0.751 (inactive) | 0.9% (inactive) | 1.7 | -1.8% (inactive) | -5.1% (inactive) | -15.9% (inactive) | 2.3% (inactive) | -15.1% (inactive) | -13.1% (inactive) | -0.9% (inactive) | – |
| CCOC(=O)OC(C)OC1=C(C(=O)Nc2ccccn2)N(C)S(=O)(=O)c2ccccc21 (centres undefined) | 75.6% (inactive) and 16.2% (inactive) | 78.8% and 73% | 0.97 (inactive) | -2.84% (inactive) | -0.39% (inactive) | 0.96 (inactive) | -0.884 (inactive) | 0.7% (inactive) | -0.8 | 0.55% (inactive) | 5.8% (inactive) | -1.1% (inactive) | 1% (inactive) | 8.6% (inactive) | -18.8% (inactive) | -0.2% (inactive) | – |
| COc1cc(-c2ccc(=O)[nH]n2)ccc1OC(F)F | 107% (inactive) and 103% (inactive) and 31.7% (inactive) | 78.6% and 72.5% | 0.99 (inactive) | -2.77% (inactive) | -0.87% (inactive) | 0.94 (inactive) | -0.623 (inactive) | 2% (inactive) | 0.9 | 0.6% (inactive) | -6.05% (inactive) | 99.9% (active) | 11.6% (inactive) | -6.7% (inactive) | 11.4% (inactive) | 4.45% (inactive) | – |
| CCN1CC(CCN2CCOCC2)C(c2ccccc2)(c2ccccc2)C1=O (centres undefined) | 66% (inactive) | 70.6% | 0.9 (inactive) | -8.95% (inactive) | 5.91% (inactive) | 0.88 (inactive) | -0.0578 (inactive) | -1.3% (inactive) | -3.1 | 0.3% (inactive) | 11.2% (inactive) | -7% (inactive) | 3.1% (inactive) | 17% (inactive) | 13.5% (inactive) | 4.2% (inactive) | – |
| CCOc1cc(N)c(Cl)cc1C(=O)NCC1CN(Cc2ccc(F)cc2)CCO1 (centres undefined) | 29.6% (inactive) | 70.5% | 0.99 (inactive) | 1.19% (inactive) | 4.52% (inactive) | 0.95 (inactive) | 0.948 (inactive) | 2.5% (inactive) | 1.9 | -0.4% (inactive) | 71.6% (active) | 5.1% (inactive) | 4.9% (inactive) | 46.1% (inactive) | 44.8% (inactive) | 24% (inactive) | – |
| CC1CCN(CCCC(=O)c2ccc(F)cc2)CC1 | 55.3% (inactive) | 68.6% | 1 (inactive) | -3.71% (inactive) | 1.97% (inactive) | 0.99 (inactive) | 1.36 (inactive) | 1.8% (inactive) | 0.7 | 8.9% (inactive) | 5.7% (inactive) | 10.4% (inactive) | -0.3% (inactive) | 45.7% (inactive) | 23.2% (inactive) | 37.1% (inactive) | – |
| COc1ccc(CN2CCN(C(c3ccc(F)cc3)c3ccc(F)cc3)CC2)c(OC)c1OC | 0.425% (inactive) and 2.35% (inactive) | 59.6% and 66% | 1 (inactive) | 1.19% (inactive) | 7.6% (inactive) | 0.91 (inactive) | 0.136 (inactive) | 8.4% (inactive) | 5.6 | 1.6% (inactive) | 108% (active) | -1.5% (inactive) | 2.3% (inactive) | 110% (active) | 133% (active) | 101% (active) | – |
| NC1CCN(c2nc3c(cc2F)c(=O)c(C(=O)O)cn3-c2ccc(F)cc2F)C1 (centres undefined) | 96.2% (inactive) and 26.3% (inactive) | 82.6% and 76% | 0.97 (inactive) | -5.15% (inactive) | 9.91% (inactive) | 0.98 (inactive) | -1.29 (inactive) | 1% (inactive) | 0.1 | 3.3% (inactive) | 24.4% (inactive) | 3.6% (inactive) | 2.2% (inactive) | -9.3% (inactive) | -19.3% (inactive) | -39.1% (inactive) | – |
| Nc1nc2c(ncn2CCC(CO)CO)c(=O)[nH]1 | 89.5% (inactive) and 22.2% (inactive) | 82.6% and 70.5% | 1.05 (inactive) | 2.77% (inactive) | -1.64% (inactive) | 1.01 (inactive) | – | 0.5% (inactive) | 1.8 | -2.4% (inactive) | 0.03% (inactive) | 11.3% (inactive) | 1.1% (inactive) | 6.65% (inactive) | 47.6% (inactive) | -0.57% (inactive) | inactive |
| CCCc1nc(C)c2c(=O)[nH]c(-c3cc(S(=O)(=O)N4CCN(CC)CC4)ccc3OCC)nn12 | 37.6% (inactive) and 31.5% (inactive) and 37.1% (inactive) | 202% and 68.7% and 126% | 0.94 (inactive) | -13.3% (inactive) | -1.97% (inactive) | 0.93 (inactive) | – | 0.1% (inactive) | -1 | -0.4% (inactive) | -11.4% (inactive) | -2.1% (inactive) | 0.1% (inactive) | 23.1% (inactive) | 14.2% (inactive) | -13.5% (inactive) | inactive |
